Experimental findings from PubChem BioAssay AID485350 (ICCB-Longwood Screening Facility, Harvard Medical School, 2010) are described below.

As a reminder, the inhibition is the change of the read-out against control, counted positive when it falls.

Structures are written as SMILES. Where “and” joins values, the source holds several entries; their conditions need not be identical. Equal entries are not always repeated. About 95 (0.1%) of roughly 84,000 compounds were called active. No stated cut-off is given here; in the data, active means inhibition above about 25% (passing the limit was not always enough); inactive means the rest. Shown is part of a subset that was picked to be rich in actives.

For the experiment, the system named is BasE (2,3-dihydroxybenzoate-AMP ligase), Acinetobacter baumannii ATCC 17978. Nature of the experiment: BasE siderophore enzyme inhibitors, primary screen, biochemical, Acinetobacter baumannii ATCC 17978, fluorescence polarization (AID 485350).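 Further: 0% = negative plate control signal and 100% = positive plate control signal.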 The conditions noted are these: purified BasE, fluorescence polarization binding displacement; hits give high values; concentration not given here.
As to `O=C(CSc1ncnc2c1nnn2Cc1ccc(F)cc1)NC1CCCC1`, the inhibition is -1.58% (inactive).
The same measure for `Cc1ccc(S(=O)(=O)Nc2nc(O)c(C3=c4ccccc4=NC3=O)s2)cc1`: 2.18% (inactive); for `Cc1nn2cnnc2c(C)c1CCC(=O)NCCCc1ccccc1`: -4.03% (inactive); for `CCc1c(C)c(C#N)c2nc3ccccc3n2c1N1CCN(Cc2cc(Cl)ccc2OC)CC1`: 0.68% (inactive).
The same measure for `CCOC(=O)CSc1ncnc2sc3c(c12)CCC3`: -0.59% (inactive); for `CSc1nnc(C)n1Cc1ccccc1`: -0.73% (inactive); for `CCOc1ccc(-n2cc(C(=O)N3CCN(c4ccccc4OC)CC3)c3cc(OC)c(OC)cc3c2=O)cc1`: 0.29% (inactive).
For the compound `Cc1cc(C(=O)OCC(=O)c2cc(C)n(-c3ccc(Cl)cc3)c2C)no1`, the inhibition was 1.57% (inactive).
The result for `Cc1cc(C)nc(SCC(=O)OCC(=O)N2CCc3ccccc32)n1` reads -2.45% (inactive); that for `COc1cccc(-c2noc(COC(=O)c3ccccc3-c3ccccc3C#N)n2)c1`, 1.11% (inactive).
The same measure for `O=S(=O)(NCc1ccc2c(c1)OCO2)c1cccc2nsnc12`: 0.67% (inactive); for `Cc1nc2c(cnn2C(C)C)c(C)c1CCC(=O)OC(C)C(=O)Nc1ccc(C(N)=O)cc1` (centres undefined): -3.6% (inactive).
The result for `CC(C(=O)N1CCCc2ccccc21)n1nc(-c2cccs2)oc1=O` (centres undefined) reads -0.37% (inactive); that for `O=C(CCNC(=O)NC12CC3CC(CC(C3)C1)C2)Nc1ccc(-n2cnnn2)cc1`, 2.05% (inactive); that for `C=CCn1c(CCSCc2ccc(OC)cc2)n[nH]c1=S`, -0.73% (inactive).
`O=C(CSc1cccc[n+]1[O-])c1cc2c3c(c1)CC(=O)N3CCC2`: the inhibition was 1.79% (inactive).
The same measure for `CCCN(CCC)Cc1ccc(CNc2nc(-c3ccc(OC)cc3)no2)o1`: -0.49% (inactive).
The result for `Cc1ccc2cc(C#N)c(NCCNC(=O)Nc3ccccc3C)nc2c1` reads 4.18% (inactive); that for `C/C(=N/NC(=O)CCc1ccccc1)C1CC1`, 2.92% (inactive); that for `O=C1CCC2(C(=O)OCCCn3c(=O)[nH]c4ccccc43)Sc3ccccc3N12` (centres undefined), 1.34% (inactive).
For the compound `CC1CN(C(=O)Cn2nc(-c3cccc(-n4cccc4)c3)oc2=O)CC(C)O1` (centres undefined), the inhibition is -1.31% (inactive).
In the case of `Cc1nc(SCC(=O)NC(C)(C#N)C2CC2)c2c(C)c(C)sc2n1` (centres undefined), the inhibition is -0.09% (inactive).
The result for `CN(C)S(=O)(=O)c1ccc(C(=O)OCC(=O)N2CCCCC2)cc1` reads 0.92% (inactive); that for `Cn1c(=O)c2c(SC/C(O)=C(\C#N)c3nc4ccccc4[nH]3)nc(C(C)(C)C)nc2n(C)c1=O`, 0.74% (inactive).
For the compound `O=C(CCC1CC(=O)OC1c1ccccc1)Nc1nccs1` (centres undefined), the inhibition is 0.54% (inactive).
Consider `CCN(Cc1ccccc1)C(=O)c1cccc(N2C(=O)CCC2=O)c1`, for which the inhibition was 1.51% (inactive).
Regarding `COc1ccc(-c2noc(C3CCN(C(=O)OC(C)(C)C)CC3)c2C(=O)O)cc1`, the inhibition was 1.39% (inactive).
The result for `C=CCN(S(=O)(=O)c1ccc(Cl)cc1)S(=O)(=O)c1ccccc1OC` reads 5.47% (inactive).
The result for `CCSc1nnc(CNc2ccc(F)cc2)n1-c1ccc(C)cc1` reads 1.16% (inactive); that for `CC(C)CN(CC(C)C)C(=O)C1CCN(S(=O)(=O)c2cccc3nsnc23)CC1`, -0.22% (inactive).
The same measure for `S=C(Nc1cccnc1)Nc1ccccc1N1CCCCC1`: 3.7% (inactive); for `Nc1ccccc1C(=O)NCC1CCCO1` (centres undefined): -4.47% (inactive).
In the case of `O=C(c1cc(Cl)c(O)c(Cl)c1)N1CCc2ccccc2C1`, the inhibition is 3% (inactive).
The result for `OC(CN1CCCCC1)CN1c2ccccc2Sc2ccccc21` (centres undefined) reads -0.28% (inactive).
As to `OCC1OC(Oc2ccc3cc(Br)ccc3c2)C(O)C(O)C1O` (centres undefined), the inhibition is -1.6% (inactive).
The same measure for `CC(Oc1ccc(F)cc1)C(=O)O` (centres undefined): -0.06% (inactive); for `CCOc1cc(C(=O)CCC(=O)O)ccc1O`: 0.21% (inactive).
For the compound `O=C(O)CN1CCN(C(c2ccccc2)c2ccccc2)CC1`, the inhibition was 1.06% (inactive).
The result for `Cc1cc2nc(N(C)C)c3ccccc3n2n1` reads 2.28% (inactive); that for `CNC(=O)c1ccc(N2CCOc3ccc(Cl)cc32)s1`, -0.32% (inactive).
The same measure for `Cc1ccc(N=C2C(=O)N(CN3CCCC(C)C3)c3ccccc32)cc1` (centres undefined): 0.38% (inactive).
The same measure for `Cc1cccc(C(=O)NCC(=O)NN)c1`: 0.12% (inactive).
As for `Cc1ccc(/C=C/C(=O)OCC(=O)c2cc(C)c(C)cc2C)o1`, the inhibition is 1.01% (inactive).
The same measure for `COc1ccccc1NC(=O)c1ccc(N2CC3CC(C2)c2cccc(=O)n2C3)c(NC(=O)c2cccnc2)c1` (centres undefined): -1.5% (inactive); for `CCN(CC)Cc1cc(C(=O)O)co1`: -4.35% (inactive).
The result for `CCNC(=O)c1ccc(OCc2c(C)noc2C)c(OC)c1` reads -0.55% (inactive); that for `CN(C)CCN=c1cc(-c2ccccc2)oc2ccc(Cl)cc12`, -2.16% (inactive).
Take `S=c1[nH]nc(-c2ccncc2)n1/N=C/c1cccnc1`: the inhibition is -0.5% (inactive) and 1.06% (inactive).
The same measure for `CCn1cnc2c(=O)oc3ccc(S(=O)(=O)N4CCN(c5cc(Cl)ccc5C)CC4)cc3c21`: 2.98% (inactive); for `O=C(Nc1ccccc1)Nc1ccc(Cl)c(Cl)c1`: 2.62% (inactive); for `CC1CN(C(=O)CSc2nc3scc(-c4ccccc4)c3c(=O)n2N)CC(C)O1` (centres undefined): 1.03% (inactive).
In the case of `CCCCn1c(N)c(N(C(=O)c2ccc(Cl)c(Cl)c2)C2CCCC2)c(=O)[nH]c1=O`, the inhibition was 2.21% (inactive).
The same measure for `Cc1ccc(S(=O)(=O)N(C)CC(=O)O)cc1`: 0.19% (inactive); for `COc1ccccc1OCCCn1cc(/C=C2/C(=N)N3C=CSC3=NC2=O)c2ccccc21`: 2.49% (inactive).
Turning to `Cc1ccccc1Nc1nc(N)nc(CNCc2ccccc2)n1`, the inhibition is 5.66% (inactive).
The result for `O=C1Cc2ccccc2C(=O)N1Cc1ccccn1` reads 4.89% (inactive); that for `C(=N\n1cnnc1)/c1ccc(OC2OCCOC2Oc2ccc(/C=N/n3cnnc3)cc2)cc1` (centres undefined), 1.12% (inactive); that for `COc1ccc(CC(=O)N/N=C2/CC(=O)CC(C)(C)C2)cc1`, -0.19% (inactive).
The result for `O=C1Nc2ccccc2OC1CC(=O)N1CCN(Cc2ccc3c(c2)OCO3)CC1` (centres undefined) reads -0.54% (inactive).
The result for `COc1ccc(-n2cc3c(c(C#N)c2=N)CC(C)(C)CC3=O)c(OC)c1` reads -12.9% (inactive); that for `COc1ccc(OCCNS(=O)(=O)Cc2ccccc2)cc1`, 3.47% (inactive); that for `COC(=O)C(NC(=O)c1ccc(Cl)cc1)C(F)(F)F` (centres undefined), 7.11% (inactive).
For the compound `CN(C(=S)NCc1ccccc1)C1CCCCC1`, the inhibition is 1.12% (inactive).
`COCC(C)NC(=O)Nc1c[nH]c2ccccc12` (centres undefined): the inhibition was -1.24% (inactive).
The result for `CCOC(=O)c1sc(=NC(C)=O)n(C)c1C` reads -1.69% (inactive).
The result for `CC1CN(CC(=O)Nc2ccccc2C(C)C)CC(C)O1` (centres undefined) reads -1.49% (inactive); that for `CC(=O)NCc1ccc(-c2csc(CC(=O)Nc3ccc(C)cc3C)n2)o1`, 0.82% (inactive); that for `CCOCCCn1c(CC(N)=O)n[nH]c1=S`, 0.4% (inactive).
The same measure for `CC1CN(C(=O)COC(=O)c2cccc3ccccc23)CC(C)O1` (centres undefined): 1.48% (inactive); for `O=C(NCCSc1ncc(-c2ccccc2)[nH]1)c1ccco1`: -0.84% (inactive); for `CN(CC(=O)Nc1ccccc1Cl)Cn1nc(-c2ccco2)oc1=S`: 1.44% (inactive).
In the case of `O=C(Nc1ccncc1)OCCc1ccccn1`, the inhibition was 4.83% (inactive).
The same measure for `FC(F)Oc1ccc(-c2csc(=Nc3cccnc3)n2C2CC2)cc1`: 3.62% (inactive); for `Cc1ccc(NC(=O)CCn2c(=O)sc3ccccc32)cc1C`: 2.16% (inactive).
The result for `Cc1noc(/C=C/N2CCOCC2)c1S(=O)(=O)N(C)CCc1ccc(Cl)cc1` reads 3.54% (inactive); that for `CCCCN(C)S(=O)(=O)c1ccc2c(c1)CCN2C(=O)CCC(=O)O`, 1.97% (inactive).
The same measure for `COC(=O)C1=CN(C(C)C)C=C(C(=O)OC)C1c1cccs1`: -11.7% (inactive).
Turning to `COC(=O)Cc1c(C)n[nH]c1C`, the inhibition was 1.01% (inactive).
As for `O=C(O)c1cccnc1SCc1cc(=O)n2cc(Br)ccc2n1`, the inhibition is 1.25% (inactive).
The result for `CCCCNc1ncc2c(n1)c(=O)c(C#N)c1[nH]c3ccccc3c(=O)n12` reads -8.32% (inactive).
The result for `C=CCN(CC=C)C(=O)CSc1nnc2c3ccccc3n(C)c2n1` reads 4.82% (inactive); that for `Cc1cc(C)n(-c2ccc(C(=O)OCC(=O)C(C)(C)C)cc2)n1`, -0.47% (inactive).
The same measure for `CCOC(=O)C1=C(CN2CCn3cccc3C2C)NC(=O)NC1c1ccc(Cl)cc1` (centres undefined): -0.37% (inactive).
As to `COc1ccc(CNn2cnnc2SCc2ccc(F)cc2)cc1OC`, the inhibition was -1.54% (inactive).
On to `CC(C)[C@H](NC(=O)C1CCCCC1)c1nc2ccccc2[nH]1`, for which the inhibition is -0.24% (inactive).
The result for `Cc1cc(/C=N/N2C(=O)c3ccccc3C2=O)cc(C)c1O` reads 0.22% (inactive); that for `CCOCCCNc1nc2ccccc2nc1NS(=O)(=O)c1cccc2nsnc12`, 0.69% (inactive); that for `O=c1c(OCCc2ccccc2)c(-c2ccco2)oc2ccccc12`, 5.62% (inactive).
Consider `Cc1ccccc1Nc1nc(N)nc(Cn2cc(Br)ccc2=O)n1`, for which the inhibition was 2.02% (inactive).
As to `Cc1ccc(N2C(=O)CCC(C(=O)OCc3nnc(-c4ccccc4)o3)C2c2cccs2)cc1` (centres undefined), the inhibition was 1.51% (inactive).
Consider `Cc1csc(NC(=O)C2CCC(CNS(=O)(=O)c3cccc4nsnc34)CC2)n1` (centres undefined), for which the inhibition is 28.5% (active).
With `CCOC(=O)c1c(C)oc2ncnc(N(C)Cc3ccccc3)c12`, the inhibition was 1.14% (inactive).
The result for `O=C(CSc1nc2cc3c(cc2c(=O)n1Cc1ccc2c(c1)OCO2)OCO3)NCCc1ccccc1` reads 0.07% (inactive).
Consider `CCC(CO)n1c(SCC(=O)Nc2ccc(C)c(C)c2)nc2cc(OC)c(OC)cc2c1=O` (centres undefined), for which the inhibition was 1.28% (inactive).
The result for `COC(=O)CCC1(C(=O)O)CCOC(C)(C)C1` (centres undefined) reads 0.97% (inactive); that for `Cc1ccsc1C(=O)OCc1nc2sc3c(c2c(=O)[nH]1)CCCC3`, -0.18% (inactive).
The same measure for `NNC(=O)c1ccc(COc2ccccc2)o1`: -1.29% (inactive).
The result for `CCN=c1sc(C(=O)Nc2ccccc2)c(C)n1CC` reads -0.02% (inactive); that for `COc1ccc(S(=O)(=O)N(C)CC(=O)N2CCCC2)cc1`, -1.85% (inactive); that for `O=C(OCCN1CCCCC1)c1ccc(F)cc1`, -3.82% (inactive).
Consider `Cc1cccc(NC(=O)NCC(=O)NC2CC2)c1`, for which the inhibition was -0.65% (inactive).
The same measure for `CCN(Cc1ccc2c(c1)OCCO2)C(=O)c1ccc(-n2cccn2)cc1`: -0.56% (inactive); for `Cc1ccc(S(=O)(=O)NC(c2ccccc2)c2nnc(-c3ccccc3)o2)cc1` (centres undefined): -0.19% (inactive).
The result for `Cc1cc(N2CCN(C)CC2)nc2ccc(NC(=O)NC3CCCC3)cc12` reads -2.82% (inactive).
